We go through seven compounds from PubChem BioAssay (Tox21).

Assay [1] can be described thus: qHTS assay to identify small molecule agonists of H2AX - cell viability counter screen (AID 1224847; calls by dose curve; also: nearly all actives have a fitted effect of over 30% in size; also: potency is read from the fitted curve at half-maximal effect). Put shortly:
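Wild-type CHO-K1 cells (10% FBS medium) were plated overnight at 37C, exposed to compounds at 15 concentrations for 3 hr at 37C (0.76% DMSO final), and viability was read as CellTiter-Glo luminescence after 30 min at room temperature.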
(In general: qHTS replaces the single test concentration by a dilution series.)

The nature of assay [2]: qHTS assay to identify small molecule agonists of the estrogen related receptor (ERR) signaling pathway from Tox21 library (AID 1224849; calls by dose curve; also: nearly all actives have a fitted effect of over 15% in size). The note with it: ERR reporter cell line, ONE-Glo luciferase, 18 h; at 92.4 µM (top of the series) unless noted. In outline:
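Luminescent agonist read-out (One-Glo, 30-minute room-temperature incubation) following 18-hour compound treatment at 37 C of the ERR cell line, which had been plated 6 hours before dosing.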

The nature of assay [3]: qHTS RealTime-Glo MT Cell Viability Assay in HEK293 cells - 32 hour (AID 1224868). Also: nearly all actives have a fitted effect of over 50% in size. Also: potency is read from the fitted curve at half-maximal effect. In outline: (§1)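 HEK293 cells were seeded at 600 cells/well together with NanoLuc luciferase and cell-permeant prosubstrate, preincubated 5 h at 37 C/5% CO2, then given compound in DMSO by pintool. Luminescence from viable-cell prosubstrate reduction was read repeatedly over 40 h.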
Assay [4] is described as follows: A CellTox Green Cytotoxicity Assay to monitor cytotoxicity in HEK293 cells - 0 hour (AID 1224869). Also: nearly all actives have a fitted effect of over 50% in size. Put shortly:
(§2)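 Fluorescence from a DNA-binding dye excluded by viable cells was measured repeatedly in the same HEK293 wells (600 cells/well) during continuous compound exposure at 37 C. Each assay gives one read point: 0, 8, 16, 24, 32 or 40 h.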

Assay [5] can be described thus: qHTS RealTime-Glo MT Cell Viability Assay in HEK293 cells - 16 hour (AID 1224872). Also: nearly all actives have a fitted effect of over 50% in size. Also: potency is read from the fitted curve at half-maximal effect. Put shortly: as §1
A short description of assay [6]: qHTS RealTime-Glo MT Cell Viability Assay in HEK293 cells - 40 hour (AID 1224874). Also: nearly all actives have a fitted effect of over 50% in size. Also: potency is read from the fitted curve at half-maximal effect. Particulars: RealTime-Glo luminescence; max response: active compounds read low. In outline: (§3)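 Luminescence, which tracks viable cell number through reduction of the prosubstrate to a NanoLuc substrate, was read over continuous 37 C culture. Cells (600/well) were premixed with reagent and rested 5 h before 23 nL of compound in DMSO was pinned.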

Assay [7] is described as follows: A CellTox Green Cytotoxicity Assay to monitor cytotoxicity in HEK293 cells - 24 hour (AID 1224875). Also: nearly all actives have a fitted effect of over 45% in size. In outline:
as §2

A short description of assay [8]: A CellTox Green Cytotoxicity Assay to monitor cytotoxicity in HepG2 cells - 16 hour (AID 1224876). Also: nearly all actives have a fitted effect of over 45% in size. In outline:
(§4)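 Real-time cytotoxicity: fluorescence of a cell-impermeant cyanine dye binding DNA of dead HepG2 cells, measured repeatedly (0–40 h) during compound exposure at 37 C. Cells seeded 600/well with reagent, dosed after 5 h.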

Assay [9] in a line: A CellTox Green Cytotoxicity Assay to monitor cytotoxicity in HepG2 cells - 24 hour (AID 1224878). Also: nearly all actives have a fitted effect of over 45% in size. In outline:
as §4

The nature of assay [10]: A CellTox Green Cytotoxicity Assay to monitor cytotoxicity in HepG2 cells - 40 hour (AID 1224879). Also: nearly all actives have a fitted effect of over 40% in size. Also: potency is read from the fitted curve at half-maximal effect. In outline: as §4
Assay [11] is described as follows: qHTS RealTime-Glo MT Cell Viability Assay in HEK293 cells - 0 hour (AID 1224880). Also: top concentration of the series differs between compounds; nearly all actives have a fitted effect of over 45% in size. Put shortly:
as §3

A short description of assay [12]: qHTS assay to identify small molecule agonists of H2AX (AID 1224845; active = well fitted activation curve with a large enough effect in the signal ratio in the repeat runs, not every such curve was filed as active; the % refers to the signal ratio). Put shortly: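 Wild-type CHO-K1 cells plated overnight, then exposed 3 hr at 37C to compounds at 15 concentrations (0.76% DMSO). Lysed, then HTRF anti-pH2AX(S139)-cryptate/anti-H2AX-d2 detection after 24 hr at room temperature; emissions 665 and 620 nm.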
Assay [13] is described as follows: qHTS RealTime-Glo MT Cell Viability Assay in HepG2 cells - 24 hour (AID 1224867). Also: nearly all actives have a fitted effect of over 50% in size. In outline:
(§5)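 HepG2 cells were seeded at 600 cells/well together with NanoLuc luciferase and a cell-permeant prosubstrate, preincubated 5 h at 37 C/5% CO2, then pin-dosed with compounds in DMSO. Nonlytic luminescence from viable cells was read at each time point.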

Assay [14] is described as follows: qHTS RealTime-Glo MT Cell Viability Assay in HepG2 cells - 40 hour (AID 1224870). Also: nearly all actives have a fitted effect of over 50% in size. In outline: (§6)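 HepG2 cells mixed with RealTime-Glo MT reagents (NanoLuc plus cell-permeant prosubstrate) were seeded at 600 cells/well, incubated 5 h at 37 C/5% CO2, then pinned with compounds in DMSO; nonlytic luminescence tracked viability during 40 h treatment.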
Assay [15] in a line: A CellTox Green Cytotoxicity Assay to monitor cytotoxicity in HEK293 cells - 40 hour (AID 1224871). Also: nearly all actives have a fitted effect of over 45% in size. In outline:
as §2

Assay [16] is described as follows: qHTS RealTime-Glo MT Cell Viability Assay in HepG2 cells - 8 hour (AID 1224873). Also: nearly all actives have a fitted effect of over 55% in size. Put shortly:
as §6

Assay [17] can be described thus: qHTS RealTime-Glo MT Cell Viability Assay in HepG2 cells - 32 hour (AID 1224877). Also: nearly all actives have a fitted effect of over 55% in size. In outline: as §5
The nature of assay [18]: A CellTox Green Cytotoxicity Assay to monitor cytotoxicity in HEK293 cells - 32 hour (AID 1224881). Also: nearly all actives have a fitted effect of over 40% in size. In outline:
as §2

A short description of assay [19]: qHTS assay to identify small molecule antagonists of the estrogen related receptor (ERR) signaling pathway from Tox21 library (AID 1224848). Also: nearly all actives have a fitted effect of over 50% in size. Also: potency is read from the fitted curve at half-maximal effect. In outline:
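Tox21 10K compounds in DMSO tested for ERR pathway antagonism in NTP's ERR cell line; 18 h, 37 C exposure; ONE-Glo luminescence.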

A short description of assay [20]: qHTS assay to identify small molecule agonists of the hypoxia (HIF-1) signaling pathway (AID 1224846; active = well fitted activation curve with a large enough effect in the signal ratio in the repeat runs, not every such curve was filed as active; the % refers to the signal ratio). Put shortly: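 Compounds added to ME-180 cells carrying hypoxia-response-element beta-lactamase reporter (0.5% dialyzed FBS, 5 h preplating), 17 h at 37C; agonist activity detected by CCF4-AM B/G FRET read-out.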

Values joined by “and” are separate entries in the source; they are usually repeats but may differ in a detail not shown here. Equal values may be shown once. Unmarked numbers belong to inactive results. Inconclusive results are not listed. Active and inactive are the calls of the source. Unless noted, calls follow the shape of the dose curve; as a rule, active = well fitted curve in the direction sought with a large enough effect in the repeat runs; inconclusive = weak or mixed curves; inactive = no such curve, though single readings can be large; an effect the other way counts as inactive or inconclusive.
% is scaled to controls: 0 for no effect and ±100 for the full control effect.

As for `C=CC[C@]1(O)CC[C@H]2[C@@H]3CCC4=CC(=O)CCC4=C3C=C[C@@]21C`, the Potency in assay [1] was 39.1 µM (active); in assay [3] it was 16.9 µM (active); in assay [5], 19 µM (active); in assay [6] it was 19 µM (active). The activity change, positive = activation in assay [2] was -61.2% [at 42.5 µM]. The Potency entry in assay [4], in assay [7], in assay [8], in assay [9], in [10] and in assay [11] was “inactive” throughout.

Turning to `CCOC(=O)[C@]1(c2ccccc2)Oc2ccccc2[C@@H]1N`, the Potency entry in assay [12], in assay [13], in [4], in assay [14], in [15] and in [16] was “inactive” in each case. Moreover, the Potency entry in assay [7], in [8], in [17], in assay [9], in assay [10] and in assay [11] was “inactive” throughout. Moreover, the Potency result in assay [18] is “inactive”.

Regarding `C=CC(=O)OCCCCO`, the Potency entry in [1], in [19], in assay [13], in assay [3], in assay [4] and in assay [14] was “inactive” each time. Besides, the Potency entry in [15], in assay [5], in assay [7], in [8], in assay [17] and in assay [9] was “inactive” throughout. In addition, the Potency entry in assay [10], in [11] and in assay [18] was “inactive” throughout. In addition, the activity change, positive = activation in assay [2] was 68.3% (active). In addition, the max response in assay [6] is 18.2%.

For the compound `CC(C)(OO)c1ccccc1`, the compound was called inactive in [20]. Also, the Potency entry in assay [1], in assay [19], in assay [13], in assay [3], in assay [4] and in [14] was “inactive” throughout. The Potency result in assay [15], in [5], in [16], in [7], in assay [8] and in assay [17] was “inactive” in each case. For the same compound, the Potency result in [9], in [10] and in [18] was “inactive” in each case. Besides, the activity change, positive = activation in [2] was 4.39%. In addition, the max response in assay [6] was -0.0681%.

Consider `O=C(CBr)c1ccccc1`, for which, in [20], the compound was called inactive. Besides, the Potency entry in [1], in assay [13], in assay [3], in assay [4], in assay [14] and in assay [15] was “inactive” each time. Further, the Potency result in assay [5], in assay [16], in assay [7], in [8], in assay [17] and in assay [9] was “inactive” throughout. The Potency result in assay [10] and in assay [18] was “inactive” in each case. The max response in assay [6] was 3.94%.

In the case of `CCOP(=O)(OCC)SCCSCC`, the compound was classed as inactive in assay [20]. The Potency result in assay [1], in [19], in assay [13], in [3], in assay [4] and in assay [14] was “inactive” each time. For the same compound, the Potency result in [15], in assay [5], in assay [16], in assay [7], in assay [8] and in assay [17] was “inactive” each time. In addition, the Potency result in assay [9], in assay [10], in [11] and in assay [18] was “inactive” throughout. The activity change, positive = activation in assay [2] is -5.82% and 8.45%. Besides, in [6], the max response was 0.908% and 6.69%.

As to `COP(=O)(OC)O/C(=C/Cl)c1cc(Cl)c(Cl)cc1Cl`, the Potency result in assay [12], in [13], in [4], in [14], in assay [16] and in assay [7] was “inactive” each time. Moreover, the Potency entry in assay [8], in assay [17], in assay [9], in assay [11] and in assay [18] was “inactive” in each case. Further, the figures for the Potency in assay [19] and in assay [10] were 22.9 µM (active) and 36.6 µM (active), respectively. For the same compound, in assay [2], the activity change, positive = activation was -67.5%.
